In all, about 5,500 compounds went through this assay and about 2,000 (36%) were called active. Roughly 18% stayed inconclusive and do not appear here. Cut-off read from the data, not from the text of the source: active = normalized growth mostly below about 0.91 (no sharp cut-off); inconclusive = no clear call, values can overlap the other calls; inactive = mostly above about 0.92. Some of the results follow.
Assay: chemical genetic growth profiling, strain panel (AID 1159580);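 note: tested at 20 µM; growth read once vehicle control cultures reached saturation at 30 °C; 1 = growth at the plate median or of vehicle wells; lower values mean less growth of the strain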
Conditions: growth OD

Measured: normalized growth

CN(C)[C@@H]1C(=O)C(C(N)=O)=C(O)[C@@]2(O)C(=O)C3=C(O)c4c(O)cccc4[C@@](C)(O)[C@H]3[C@H](O)[C@@H]12
inactive: S. cerevisiae deletion strains, locus YJR075W, strain HOC1, stronger effect = lower value 1.01 | S. cerevisiae deletion strains, locus YKL009W, strain mrt4, stronger effect = lower value 0.996 | S. cerevisiae deletion strains, locus YKL068W, stronger effect = lower value 0.997 | S. cerevisiae deletion strains, locus YKL085W, strain MDH1 (second series), stronger effect = lower value 0.999 | S. cerevisiae deletion strains, locus YKL085W, strain MDH1, stronger effect = lower value 0.999 | S. cerevisiae deletion strains, locus YKL160W, strain elf1, stronger effect = lower value 1.02 | S. cerevisiae deletion strains, locus YKL190W, strain CNB1, stronger effect = lower value 1.01 | S. cerevisiae deletion strains, locus YKR001C, strain vps1, stronger effect = lower value 0.989 | S. cerevisiae deletion strains, locus YKR026C, strain gcn3, stronger effect = lower value 1.01 | S. cerevisiae deletion strains, locus YKR091W, strain srl3, stronger effect = lower value 1.02 | S. cerevisiae deletion strains, locus YLL001W, strain dnm1, stronger effect = lower value 1.02 | S. cerevisiae deletion strains, locus YLL026W, stronger effect = lower value 1.03 | S. cerevisiae deletion strains, locus YLL041C, strain sdh2, stronger effect = lower value 1.02 | S. cerevisiae deletion strains, locus YLR027C, strain aat2, stronger effect = lower value 1.01 | S. cerevisiae deletion strains, locus YLR039C, strain RIC1, stronger effect = lower value 1.03 | S. cerevisiae deletion strains, locus YLR058C, strain SHM2, stronger effect = lower value 1 | S. cerevisiae deletion strains, locus YLR102C, strain apc9, stronger effect = lower value 0.995 | S. cerevisiae deletion strains, locus YLR113W, strain HOG1, stronger effect = lower value 0.995 | S. cerevisiae deletion strains, locus YLR221C, strain rsa3, stronger effect = lower value 1.01 | S. cerevisiae deletion strains, locus YLR258W, strain gsy2, stronger effect = lower value 1.01 | S. cerevisiae deletion strains, locus YLR262C, strain YPT6 (second series), stronger effect = lower value 0.997 | S. cerevisiae deletion strains, locus YLR262C, strain YPT6, stronger effect = lower value 1.02 | S. cerevisiae deletion strains, locus YLR268W, strain sec22, stronger effect = lower value 0.975 | S. cerevisiae deletion strains, locus YLR320W, strain mms22, stronger effect = lower value 1.01 | S. cerevisiae deletion strains, locus YLR330W, strain CHS5, stronger effect = lower value 1.01 | S. cerevisiae deletion strains, locus YLR342W, strain FKS1 (second series), stronger effect = lower value 0.976 | S. cerevisiae deletion strains, locus YLR342W, strain FKS1, stronger effect = lower value 1 | S. cerevisiae deletion strains, locus YLR357W, strain rsc2, stronger effect = lower value 1 | S. cerevisiae deletion strains, locus YLR370C, strain arc18, stronger effect = lower value 1.02 | S. cerevisiae deletion strains, locus YLR371W, strain rom2, stronger effect = lower value 1 | S. cerevisiae deletion strains, locus YLR384C, strain iki3, stronger effect = lower value 1.02 | S. cerevisiae deletion strains, locus YLR418C, strain cdc73, stronger effect = lower value 0.986 | S. cerevisiae deletion strains, locus YML016C, strain PPZ1, stronger effect = lower value 0.994 | S. cerevisiae deletion strains, locus YML032C, strain rad52, stronger effect = lower value 0.98 | S. cerevisiae deletion strains, locus YML120C, strain ndi1, stronger effect = lower value 1.01 | S. cerevisiae deletion strains, locus YML124C, strain tub3, stronger effect = lower value 1 | S. cerevisiae deletion strains, locus YMR058W, strain fet3, stronger effect = lower value 0.977 | S. cerevisiae deletion strains, locus YMR078C, strain ctf18, stronger effect = lower value 1 | S. cerevisiae deletion strains, locus YMR125W, strain sto1, stronger effect = lower value 1.01 | S. cerevisiae deletion strains, locus YMR129W, stronger effect = lower value 1.01 | S. cerevisiae deletion strains, locus YMR205C, strain PFK2, stronger effect = lower value 1.04 | S. cerevisiae deletion strains, locus YMR223W, strain ubp8, stronger effect = lower value 0.988 | S. cerevisiae deletion strains, locus YMR231W, strain pep5, stronger effect = lower value 1.02 | S. cerevisiae deletion strains, locus YMR307W, strain GAS1, stronger effect = lower value 0.994 | S. cerevisiae deletion strains, locus YNL067W, strain RPL9B, stronger effect = lower value 1.01 | S. cerevisiae deletion strains, locus YNL071W, strain lat1, stronger effect = lower value 1.02 | S. cerevisiae deletion strains, locus YNL128W, strain TEP1, stronger effect = lower value 1.01 | S. cerevisiae deletion strains, locus YNL153C, strain GIM3, stronger effect = lower value 0.998 | S. cerevisiae deletion strains, locus YNL183C, strain NPR1, stronger effect = lower value 0.95 | S. cerevisiae deletion strains, locus YNL209W, strain ssb2, stronger effect = lower value 1.01 | S. cerevisiae deletion strains, locus YNL233W, strain BNI4, stronger effect = lower value 1 | S. cerevisiae deletion strains, locus YNL248C, strain rpa49, stronger effect = lower value 0.966 | S. cerevisiae deletion strains, locus YNL250W, strain rad50, stronger effect = lower value 0.994 | S. cerevisiae deletion strains, locus YNL271C, strain bni1, stronger effect = lower value 0.984 | S. cerevisiae deletion strains, locus YNL298W, strain CLA4, stronger effect = lower value 0.968 | S. cerevisiae deletion strains, locus YNL307C, strain MCK1, stronger effect = lower value 1.01 | S. cerevisiae deletion strains, locus YNL322C, strain KRE1 (second series), stronger effect = lower value 1.01 | S. cerevisiae deletion strains, locus YNL322C, strain KRE1, stronger effect = lower value 1 | S. cerevisiae deletion strains, locus YNR049C, strain mso1, stronger effect = lower value 1.02 | S. cerevisiae deletion strains, locus YNR052C, strain pop2, stronger effect = lower value 0.995 | S. cerevisiae deletion strains, locus YOL006C, strain TOP1, stronger effect = lower value 1.03 | S. cerevisiae deletion strains, locus YOL012C, strain htz1 0.944 | S. cerevisiae deletion strains, locus YOL147C, strain pex11, stronger effect = lower value 0.991 | S. cerevisiae deletion strains, locus YOR001W, strain rrp6, stronger effect = lower value 1.04 | S. cerevisiae deletion strains, locus YOR061W, strain CKA2, stronger effect = lower value 1 | S. cerevisiae deletion strains, locus YOR069W, strain VPS5, stronger effect = lower value 1.01 | S. cerevisiae deletion strains, locus YOR070C, strain gyp1, stronger effect = lower value 1.01 | S. cerevisiae deletion strains, locus YOR080W, strain dia2, stronger effect = lower value 1.01 | S. cerevisiae deletion strains, locus YOR083W, strain WHI5, stronger effect = lower value 1.02 | S. cerevisiae deletion strains, locus YOR106W, strain vam3, stronger effect = lower value 1.02 | S. cerevisiae deletion strains, locus YOR136W, strain idh2, stronger effect = lower value 1.01 | S. cerevisiae deletion strains, locus YOR144C, strain elg1, stronger effect = lower value 0.996 | S. cerevisiae deletion strains, locus YOR184W, strain ser1, stronger effect = lower value 1 | S. cerevisiae deletion strains, locus YOR231W, strain MKK1, stronger effect = lower value 0.99 | S. cerevisiae deletion strains, locus YOR265W, strain rbl2, stronger effect = lower value 1.02 | S. cerevisiae deletion strains, locus YOR270C, strain vph1, stronger effect = lower value 1.04 | S. cerevisiae deletion strains, locus YOR290C, strain snf2, stronger effect = lower value 1 | S. cerevisiae deletion strains, locus YOR316C, strain cot1, stronger effect = lower value 1.01 | S. cerevisiae deletion strains, locus YPL051W, strain arl3, stronger effect = lower value 0.995 | S. cerevisiae deletion strains, locus YPL055C, strain LGE1, stronger effect = lower value 1.02 | S. cerevisiae deletion strains, locus YPL078C, strain atp4, stronger effect = lower value 1.03 | S. cerevisiae deletion strains, locus YPL106C, strain sse1, stronger effect = lower value 1.02 | S. cerevisiae deletion strains, locus YPL240C, strain hsp82, stronger effect = lower value 1.03 | S. cerevisiae deletion strains, locus YPL241C, strain CIN2, stronger effect = lower value 1 | S. cerevisiae deletion strains, locus YPL256C, strain CLN2, stronger effect = lower value 0.991 | S. cerevisiae deletion strains, locus YPR119W, strain clb2, stronger effect = lower value 1 | S. cerevisiae deletion strains, locus YPR141C, strain kar3, stronger effect = lower value 0.995 | S. cerevisiae deletion strains, locus YPR163C, strain tif3, stronger effect = lower value 1 | S. cerevisiae deletion strains, locus YPR167C, strain met16, stronger effect = lower value 1 | S. cerevisiae deletion strains, strain wtn01, stronger effect = lower value 0.985 | S. cerevisiae strains, strain wild type, stronger effect = lower value 1

From PubChem BioAssay AID1159580 (chemical genetic matrix, 2015)
